# A selection: hits, their analogues and other compounds. The true share with any hit is near 7.2%.
# A1 inh: caspase 3/7 activation in MEF A1-2A-BIM cells, primary screen, A1 inhibitor project, cell-based, luminescence, HTS; caspase activation, % (no concentration beside the values); Caspase-Glo 3/7 luminescence, 3 h; percent of clofoctol response, vehicle zero; 0.066% of 330,000 active;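 active = over half of replicate activation scores above 10%, or exactly half above 10 with the replicate mean above 10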
# Efflux pump mplx: inhibitors of Candida efflux pumps in yeast, primary screen, S. cerevisiae, Nile Red, multiplex. S. cerevisiae Candida pump triplex. inhibition, % at 10 µM. 0.44% of 330,000 active. AID 485275, 2010;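 active = plate passing quality check with inhibition over a set limit, or well fluorescence over plate mean plus 4 SD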;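 also: Nile Red retained in pooled yeast measured as flow cytometry median fluorescence; 0% = buffer negative control and 100% = Enniatin B positive control; higher means more Nile Red kept so more efflux inhibition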
# VLA-4 inh: inhibition in human VLA-4 binding assay, primary screen, VLA-4 allosteric modulator project, MLPCN library, flow cytometry, VLA-4 expressing cells; ligand binding flow cytometry; inhibition, % (about 7 µM as worked out from the volumes in the protocol); 0.2% of 330,000 active; in the data active = inhibition above about 50%
# ALR inh: inhibitors of human ALR sulfhydryl oxidase, primary screen, biochemical, H2O2 detection, HRP-luminol luminescence, single point | inhibition, % (no concentration beside the values) | purified ALR, DTT oxidation | AID 485317, 2010 | 3.8% of 290,000 active;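 active = mean replicate inhibition above about 79%, with every replicate also reaching it, limit read from the data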
# AHR activator: AHR activators, primary screen, cell-based, luminescence, luciferase reporter, human | AHR-responsive luciferase reporter cells | Aryl hydrocarbon receptor (Homo sapiens), P35869 | activation, % at 5 µM | 2.5% of 320,000 active; in the data active = activation above about 47%;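 also: 0% = vehicle wells and 100% = reference agonist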
# SUMO Mot1 rescue: yeast Mot1-301 growth rescue at high temperature, primary screen, SUMOylation pathway inhibitor project, S. cerevisiae, ATP luminescence, 38.5C; S. cerevisiae Mot1-301 growth rescue; percent above DMSO median, 100 means doubled; growth rescue, % at 18.8 µM; 1% of 320,000 active; AID 2716, 2010;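 active = every valid replicate shows activation above 250% relative to neutral control wells; inactive = the rest, any valid replicate at or below 250%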;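 also: OY570 slx delta 5 strain wells were the positive control but not used for scaling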
# Starred values were filed as active, the others as inactive; ? = inconclusive; · = not tested or not shown.
SMILES,A1 inh,Efflux pump mplx,VLA-4 inh,ALR inh,AHR activator,SUMO Mot1 rescue
COc1ccccc1NC(=S)NNC(=O)c1ccccc1,-2,0,-7,?,3,·
COc1c(F)c(F)c(C(=O)Nc2ccccc2N2CCN(C(C)=O)CC2)c(F)c1F,0,0,7,-9,50*,-6
CCOC(=O)N1CCN(C(=O)Cn2ncc3c2-c2ccccc2OC3)CC1,-1,0,6,-17,-1,357*
CC(C)CCOc1ccc(CO[C@@H]2[C@H]3OC(C)(C)O[C@H]3O[C@@H]2C(O)CO)cc1 (stereo partly drawn),1,0,2,87*,1,-14
COc1ccccc1NC(=O)c1ccccc1C(=O)Nc1ccccc1OC,1,0,8,-16,-1,-5
Cc1c(NS(=O)(=O)c2ccccc2)c(=O)n(-c2ccccc2)n1C,0,0,14,-7,-1,-9
CC(=O)c1sc(Nc2nc3ccc(F)cc3s2)nc1C,-2,0,1,55,65*,-20
CN(C(=O)Cn1nnc(-c2ccccc2)n1)C1CCS(=O)(=O)C1 (stereo not drawn),0,0,-1,-9,-1,4
CCOC(=O)c1c2n(c3ccc(OC(C)=O)cc13)CCC2,1,0,-3,·,48*,258
O=c1c2c(-c3cccs3)csc2[nH]c(=S)n1-c1ccccc1,-1,0,6,90*,13,-2
CCOC(=O)C1(Cc2cccc(Cl)c2)CCCN(C(=O)CCN2CCCC2=O)C1 (stereo not drawn),0,0,3,-8,0,4
Cc1csc(NC(=O)CSc2nc3ccccc3c(=O)[nH]2)n1,0,0,2,99*,17,-15
COc1ccc(NC(=O)Cn2c(=O)n(-c3ccc(OC)cc3OC)c(=O)c3c(C)c(C)sc32)cc1,-1,0,8,-13,4,-16
CCCC(=O)NCCc1cc(OC)c(OC)cc1Br,1,0,9,-98,17,18
Cc1ccc(C2(C)NC(=O)N(CC(=O)Nc3ccccc3N3CCCCC3)C2=O)cc1 (stereo not drawn),1,0,9,4,-3,-7
C/C(=N\Nc1nc(C)cc(-c2ccccc2)n1)c1ccccc1,-1,0,17,-1,40,-3
Cc1nc(NC(=O)c2cccnc2)ccc1Br,-1,0,22,0,-2,7
COc1ccc(C2CCCN2C(=O)Nc2ccccc2)cc1OC (stereo not drawn),0,0,38,1,-3,11
CSc1ccc(N=Nc2c(C)[nH]n(C)c2=O)cc1,-6,0,-2,2,75*,-3
CCN1CCc2c(sc(NC(=O)c3ccc(S(=O)(=O)N(C)c4ccccc4)cc3)c2C(=O)NC)C1,0,0,-142,-5,0,-3
CN(C(=O)CSc1nc(-c2ccc(C(C)(C)C)cc2)c(C#N)c(=O)[nH]1)C1CCCCC1,1,0,13,93*,0,-14
COc1ccccc1N1CCN(S(=O)(=O)Cc2ccccc2Cl)CC1,0,0,10,44,4,6
CCCn1cnc2cc(NCc3ccccc3O)ccc21,0,0,24,99*,12,12
Oc1[nH]c2ccccc2c1N=Nc1ccc(C(F)(F)F)cn1,-5,0,-7,2,55*,-9
Cc1cccc(NCc2ccc([N+](=O)[O-])s2)c1,0,0,-3,98*,2,26
CC(=O)N(c1ccc(Cl)cc1)c1c[nH]c2ccccc12,1,0,10,52,7,6
C=CCNc1nc2c3ccccc3n(C(C)=O)c2s1,0,0,0,96*,16,-22

# Assay outcomes as filed in PubChem BioAssay.
